Among the data in PubChem BioAssay are composite z-score values, retold here.

The target of the first assay is Calmodulin-1 (Homo sapiens) (UniProt P0DP23). Description: calcium-bound CALM1 binders on microarrays, profiling panel, artefact control for SMM control-protein annotation, biochemical, small-molecule microarray, Cy5-labelled CALM1, plus calcium (AID 1112).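 Note: score merges spot fluorescence with signal to noise from triplicate slides.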 Conditions: Cy5-CALM1 binding fluorescence, higher = more signal.
As to `CC(C)[C@H]1COC(=O)N1C(=O)[C@H]1[C@@H](c2ccccc2)N(c2ccccc2)O[C@@H]1C`, the composite z-score is -0.434. Same read-out and setting: with `O=C1O[C@@H](c2ccccc2)[C@@H](c2ccccc2)N2[C@@H](c3ccc(O)cc3)[C@]3(C(=O)Nc4ccc(C#CCCO)cc43)[C@@H](C(=O)O)[C@H]12` the figure was 0.933; with `Cc1ccc(S[C@]2(C(=O)NCCCN(C)C)CC(=O)N(C(C)C)[C@@H]2c2ccc(CO)cc2I)cc1`, 0.344; with `Cc1ccc(N2C(=O)c3ccccc3[C@](C)(C(=O)NCCN3CCOCC3)[C@@H]2c2ccc(CO)cc2)nc1`, -0.583. Still for that read-out and setting: as for `COC(=O)C(CC#Cc1ccc2c(c1)[C@]1(C(=O)N2)[C@H](C(=O)N2CCCCCCC2)[C@H]2C(=O)O[C@H](c3ccccc3)[C@H](c3ccccc3)N2[C@@H]1c1ccccc1OCCO)C(=O)OC`, the figure is 1.85.

System in the next assay: not listed separately
Description: small-molecule microarray binders of probe aWnt5a, primary screen, biochemical, biotinylated probe, 635/667 nm fluorescence (AID 1113).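 Note: score merges 667 nm fluorescence intensity with signal-to-noise per printed feature.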 To be noted: higher = more signal.
`Oc1ccc2cc[n+](Cc3cccc(OC(F)(F)F)c3)cc2c1` had a composite z-score of -0.152. The same measure, in the same setting: with `CC1CC/C=C\[C@H]2OC34C=CCN(CCN5CCOCC5)C(=O)[C@H]3N(CCCCCO)C(=O)[C@@H]4C2C(=O)O1` (stereo not given in full) the figure was -0.224; with `C=C(C(=O)CC[C@@H](OC(=O)c1cccnc1)c1ccc(CO)o1)C(C)C`, -0.139; with `C=CCC(OC(C)=O)[C@@H]1[C@@H](N(Cc2cc3ccccc3o2)C(=O)c2cccc3ccccc23)c2cc(OCCCO)ccc2N1C(=O)Cc1ccc(OC)cc1` (stereo not given in full), -0.0816. In the case of `C=CCN1C(=O)[C@]2(COC(c3ccc(OCCCO)cc3)=N2)Cc2ccccc21`, the composite z-score turned out to be 0.227.

For `O=C(NCc1ccccc1)[C@@H]1c2ccccc2C(=O)N(C2CCCCC2)[C@H]1c1ccc(CO)cc1`, the composite z-score is -0.104. Same read-out and setting: as for `[N-]=[N+]=NCc1ccccc1C[C@@]1(C(=O)NCc2ccccc2)N=C(c2ccc(OCCCO)cc2)O[C@@H]1c1ccccc1CN=[N+]=[N-]`, the figure is 0.178; as for `CCOC(=O)C=Cc1cccc(OC)c1O`, -0.122; as for `CN(C)CCCC[C@@H]1NC(=O)[C@H]2C[C@@H](C(=O)NCCCCCNC(=O)CS)[C@@H](c3ccc(O)cc3)N2C1=O`, -0.124. On the same count and under the same terms, as for `COC(=O)[C@@]1(Cc2ccccc2)[C@H]2c3cc(C(=O)N(C)C)n(Cc4cc(F)c(F)c(F)c4)c3C[C@H]2CN1C(=O)c1ccccc1`, the figure is 0.216; as for `C=C(C)[C@@H]1CC=C(C(O)C2C=CC3C(=O)N(Cc4ccccc4)C(=O)C3N2n2cnnc2)CC1` (stereo not given in full), 0.0077. Turning to `O=C(NCCN1CCOCC1)[C@@H]1c2ccccc2C(=O)N(Cc2cc(F)cc(C(F)(F)F)c2)[C@H]1c1ccc(CO)cc1`, the composite z-score is -0.124. `O=C1O[C@H](c2ccccc2)[C@H](c2ccccc2)N2[C@H]1[C@@H](C(=O)NC[C@H](O)c1ccccc1)[C@]1(C(=O)Nc3ccc(C#CC4(O)CCCCCC4)cc31)[C@H]2c1ccccc1OCCO` had a composite z-score of -0.145. For the compound `C=C(/C(=C/C[C@@H](OC(=O)c1ccncc1)c1ccc(CO)o1)c1cc(C(=O)OC)ccc1OC)C(C)C`, the composite z-score was -0.063. As to `COc1ccc([Si](C)(C)[C@@H]2[C@@H](CCO)O[C@]3(C(=O)N(Cc4ccccc4)c4ccc(N(C=O)c5ccccc5)cc43)[C@H]2C)cc1`, the composite z-score was -0.117. The compound `CCCCCCC#C[Si](O[C@H](c1ccccc1)c1cn([C@H](C)c2ccccc2)nn1)(C(C)C)C(C)C` gave a composite z-score of 0.0317. `[N-]=[N+]=NCc1ccccc1[C@@H]1OC(c2ccc(OCCCO)cc2)=N[C@]1(Cc1ccccc1)C(=O)O` came in with a composite z-score of -0.0479. On the same count and under the same terms, with `CCCC[C@@H]1C[C@H]1[C@@H](NC(=O)c1ccccc1)c1ccc(-c2ccccc2)cc1` the figure was 0.0375; with `Cc1ccc(S[C@]2(C(=O)NCCN3CCOCC3)CC(=O)N(C3CCCCC3)[C@@H]2c2ccc(CO)cc2)cc1`, -0.0685; with `CC(C)NC(=O)[C@@]1(c2ccc([N+](=O)[O-])cc2)CC(=O)N(C(C)C)[C@@H]1c1ccc(CO)cc1`, -0.197. On the same count and under the same terms, as for `C=CCN1Cc2ccccc2C[C@@]2(COC(c3ccc(OCCCO)cc3)=N2)C1=O`, the figure is 0.0633; as for `COCCn1c(C(=O)N2CCCC2)cc2c1C[C@H]1CN(C(=O)c3ccccc3)[C@@](Cc3ccc(OC)cc3)(C(=O)OC)[C@@H]21`, 0.0365; as for `C=C[C@@H](C)[C@@H](OC(=O)Nc1ccc(OC)cc1)c1ccc(O)c2ccccc12`, -0.152. Still for that read-out and setting: as for `COCCOC(=O)N1C(=O)[C@@]2(c3ccccc31)[C@H](C(=O)N1CCCCCCC1)[C@H]1C(=O)O[C@H](c3ccccc3)[C@H](c3ccccc3)N1[C@@H]2c1ccccc1OCCO`, the figure is 0.883.

Regarding `COCCn1c(C(=O)N(C)C)cc2c1C[C@H]1CN(C(=O)c3ccccc3)[C@@](Cc3ccc(F)cc3)(C(=O)OC)[C@@H]21`, the composite z-score is 0.0559.
